Assay [1] relates to Plasmodium falciparum Sir2 (PF13_0152, Sir2A). Nature of the assay: Plasmodium falciparum Sir2A binding compounds – biochemical, small-molecule microarray, 635 nm fluorescence, primary screen (AID 1098).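 Also: score merges spot fluorescence intensity with its signal-to-noise ratio.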 The conditions noted are these: fluorescence 635 nm, higher = more signal.
A short description of assay [2]: probe aDKK1 binding to arrayed compounds – biochemical, biotinylated probe, 635/667 nm fluorescence, primary screen (AID 1099).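 Also: score merges 667nm spot fluorescence with signal to noise across triplicate slides.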 The conditions noted are these: small-molecule microarray, higher = more signal.
The nature of assay [3]: probe aCHRDL2 binding to arrayed compounds – biochemical, biotinylated probe, 635/667 nm fluorescence, primary screen (AID 1100). Particulars: small-molecule microarray, higher = more signal.
Assay [4] can be described thus: change in splice reporter luminescence, either direction, cell-based, HEK293, spliceosome inhibition project, primary screen (AID 1101).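 Also: HEK293 cells carrying a splicing-competent luciferase reporter gene; test concentration not given here.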 Particulars: HEK293 splicing luciferase reporter, 24 h, higher = more signal, called active from +8 up or from −8 down.
For assay [5], the target named is Fibroblast growth factor 10 (Homo sapiens) (UniProt O15520). Nature of the assay: compounds binding fibroblast growth factor 10 – biochemical, small-molecule microarray, 635 nm fluorescence, primary screen (AID 1102). Particulars: FGF10 binding, fluorescence 635 nm, higher = more signal.
Sequence of Fibroblast growth factor 10 (Homo sapiens) (O15520 whole entry, looked up): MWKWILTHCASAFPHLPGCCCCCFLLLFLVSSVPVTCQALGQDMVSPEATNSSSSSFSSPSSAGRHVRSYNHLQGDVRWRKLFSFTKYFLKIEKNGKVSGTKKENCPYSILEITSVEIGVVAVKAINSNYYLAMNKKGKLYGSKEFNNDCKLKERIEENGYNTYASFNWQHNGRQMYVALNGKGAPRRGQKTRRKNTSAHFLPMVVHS
Assay [6] relates to glycogen synthase kinase-3 (GSK3A per assay name; protocol says GSK3B). Nature of the assay: compounds binding glycogen synthase kinase-3 – biochemical, small-molecule microarray, 635 nm fluorescence, GSK3A, primary screen (AID 1103). Also: the record names both GSK3A and GSK3B. The conditions noted are these: fluorescence 635 nm, higher = more signal.
For assay [7], the target named is Epidermal growth factor receptor (Homo sapiens) (UniProt P00533). Nature of the assay: compounds binding epidermal growth factor receptor – biochemical, small-molecule microarray, 635 nm fluorescence, primary screen (AID 1104).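 Also: score merges 667 nm emission intensity with spot signal to noise over triplicate slides.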 Particulars: EGFR binding, higher = more signal.
Sequence of Epidermal growth factor receptor (Homo sapiens) (P00533 whole entry, looked up): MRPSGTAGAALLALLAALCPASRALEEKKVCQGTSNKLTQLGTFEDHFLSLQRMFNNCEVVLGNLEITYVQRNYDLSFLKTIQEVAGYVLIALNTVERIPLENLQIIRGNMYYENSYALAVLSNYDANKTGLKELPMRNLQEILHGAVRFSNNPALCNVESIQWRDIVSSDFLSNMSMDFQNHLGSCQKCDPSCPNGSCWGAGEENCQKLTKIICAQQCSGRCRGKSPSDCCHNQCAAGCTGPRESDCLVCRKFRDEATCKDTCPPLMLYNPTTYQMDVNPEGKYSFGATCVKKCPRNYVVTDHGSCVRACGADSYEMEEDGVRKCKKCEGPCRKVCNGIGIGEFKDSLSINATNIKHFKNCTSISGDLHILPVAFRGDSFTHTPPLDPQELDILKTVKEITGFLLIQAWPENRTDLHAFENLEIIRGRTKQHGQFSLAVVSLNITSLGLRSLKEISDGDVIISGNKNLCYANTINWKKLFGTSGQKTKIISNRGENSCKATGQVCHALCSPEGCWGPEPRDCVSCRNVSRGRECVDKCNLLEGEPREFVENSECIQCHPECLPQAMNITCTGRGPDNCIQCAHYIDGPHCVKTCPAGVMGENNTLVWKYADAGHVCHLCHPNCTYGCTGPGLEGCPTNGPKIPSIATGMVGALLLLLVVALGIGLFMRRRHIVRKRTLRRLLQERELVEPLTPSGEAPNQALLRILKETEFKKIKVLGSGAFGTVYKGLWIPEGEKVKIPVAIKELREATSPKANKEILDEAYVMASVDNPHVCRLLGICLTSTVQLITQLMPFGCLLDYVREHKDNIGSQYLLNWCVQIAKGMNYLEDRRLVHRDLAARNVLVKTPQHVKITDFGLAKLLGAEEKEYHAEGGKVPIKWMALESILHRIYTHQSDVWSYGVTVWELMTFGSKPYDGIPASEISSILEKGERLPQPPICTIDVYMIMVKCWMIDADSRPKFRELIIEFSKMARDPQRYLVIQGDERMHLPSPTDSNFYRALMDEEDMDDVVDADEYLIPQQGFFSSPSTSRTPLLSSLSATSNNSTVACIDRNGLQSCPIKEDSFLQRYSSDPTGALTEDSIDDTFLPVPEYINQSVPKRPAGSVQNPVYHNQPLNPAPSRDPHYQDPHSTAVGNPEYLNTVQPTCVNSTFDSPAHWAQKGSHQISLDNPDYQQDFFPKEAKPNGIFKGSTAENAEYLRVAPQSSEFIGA
The target in assay [8] is Follistatin-related protein 3 (Homo sapiens) (UniProt O95633). Nature of the assay: compounds binding follistatin-related protein 3 – biochemical, small-molecule microarray, 635 nm fluorescence, primary screen (AID 1105).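 Also: score merges emission near 667 nm and signal to noise per printed spot across three slides.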 The conditions noted are these: FSTL3 binding, higher = more signal.
Sequence of Follistatin-related protein 3 (Homo sapiens) (O95633 whole entry, looked up): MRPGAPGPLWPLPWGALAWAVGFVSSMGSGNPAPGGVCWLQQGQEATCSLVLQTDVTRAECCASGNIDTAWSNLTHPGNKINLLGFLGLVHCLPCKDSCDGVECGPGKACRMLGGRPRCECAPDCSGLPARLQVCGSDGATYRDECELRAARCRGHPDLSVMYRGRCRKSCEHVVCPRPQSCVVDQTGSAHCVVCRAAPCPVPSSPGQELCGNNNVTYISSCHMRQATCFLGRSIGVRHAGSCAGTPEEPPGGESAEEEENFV
For assay [9], the target named is Dickkopf-related protein 1 (Homo sapiens) (UniProt O94907). Nature of the assay: small molecules binding DKK1 protein – biochemical, small-molecule microarray, 635 nm fluorescence scan, primary screen (AID 1106).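 Also: score merges emission near 667 nm with signal to noise over three replicate slides.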 Particulars: higher = more signal.
Sequence of Dickkopf-related protein 1 (Homo sapiens) (O94907 whole entry, looked up): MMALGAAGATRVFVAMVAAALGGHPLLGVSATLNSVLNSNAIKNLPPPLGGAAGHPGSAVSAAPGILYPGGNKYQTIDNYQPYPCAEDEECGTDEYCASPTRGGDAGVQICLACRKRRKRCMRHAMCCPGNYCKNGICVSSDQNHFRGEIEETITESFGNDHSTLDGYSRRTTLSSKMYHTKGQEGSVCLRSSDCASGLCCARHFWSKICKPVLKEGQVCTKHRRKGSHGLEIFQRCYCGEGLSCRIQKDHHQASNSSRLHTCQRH
The test system of assay [10] is Inhibin beta A chain (activin A). Nature of the assay: small molecules binding activin A – biochemical, small-molecule microarray, 635 nm fluorescence scan, primary screen (AID 1107).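 Also: mouse activin A protein probed at 4.33 µg/mL on printed slides; score merges bound-protein fluorescence near 667 nm with spot signal-to-noise.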 Particulars: INHBA, higher = more signal.
The test system of assay [11] is Human papillomavirus type 1a protein E7 (residues 44-93). The assay is described as follows: small molecules binding HPV E7 44-93 – biochemical, small-molecule microarray, residues 44-93, 635 nm fluorescence, primary screen (AID 1108).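 Also: E7 fragment applied at 1 µg/mL in TBST for 1 h at 4 C; score combines spot fluorescence with its signal to noise ratio.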 Particulars: fluorescence 635 nm, higher = more signal.
Assay [12] is described as follows: hepatitis C replication reporter changes, two-sided – Huh7 cells, luciferase reporter, HCV replication inhibitor project, primary screen (AID 1109).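 Also: huh7 hepatoma cells harbouring a luciferase neomycin HCV replicon reporter; luciferase luminescence as measure of HCV replicon replication; test concentration not given here.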 Particulars: Huh7 HCV replicon luciferase reporter, 48 h; higher = more signal.
Assay [13] addresses Left-right determination factor 2 (Homo sapiens) (UniProt O00292). Nature of the assay: small molecules binding LEFTY2 protein – biochemical, small-molecule microarray, 635 nm fluorescence scan, primary screen (AID 1110). Particulars: higher = more signal.
Assay [14] has as its target Calmodulin-1 (Homo sapiens) (UniProt P0DP23). Nature of the assay: small molecules binding calmodulin-1 with EGTA – biochemical, small-molecule microarray, Cy5-labelled CALM1, profiling panel (AID 1111).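 Also: labelled calmodulin applied in Tris saline Tween buffer holding calcium plus EGTA and DTT.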 The conditions noted are these: Cy5-CALM1 binding fluorescence, higher = more signal.
For assay [15] the target is unchanged. Nature of the assay: small molecules binding Ca-loaded calmodulin-1 – biochemical, small-molecule microarray, Cy5-labelled CALM1, plus calcium, artefact control for SMM control-protein annotation, profiling panel (AID 1112).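 Also: score merges spot fluorescence with signal to noise from triplicate slides.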 Particulars: Cy5-CALM1 binding fluorescence, higher = more signal.
A short description of assay [16]: probe aWnt5a binding to arrayed compounds – biochemical, biotinylated probe, 635/667 nm fluorescence, primary screen (AID 1113).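 Also: score merges 667 nm fluorescence intensity with signal-to-noise per printed feature.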 Particulars: small-molecule microarray, higher = more signal.
Assay [17] in a line: probe aShh binding to arrayed compounds – biochemical, biotinylated probe, 635/667 nm fluorescence, primary screen (AID 1114).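 Also: probe is biotin-labelled aShh protein from a stem cell growth factor screen; measures binding of labelled protein to compounds printed on the slide; score merges feature fluorescence at 667 nm with signal-to-noise.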 The conditions noted are these: small-molecule microarray, higher = more signal.
Assay [18] is described as follows: probe aNog binding to arrayed compounds – biochemical, biotinylated probe, 635/667 nm fluorescence, primary screen (AID 1115).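 Also: probe is biotinylated aNog protein used at 0.15 µg/mL for 1 h at 4 C; z-score combines 667 nm fluorescence of each spot with its signal to noise.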 The conditions noted are these: small-molecule microarray, higher = more signal.
Assay [19] concerns the target Torsin-1A-interacting protein 1 (Homo sapiens) (UniProt Q5JTV8). Nature of the assay: compound microarray binding of lysate hLAP1 – cell lysate, small-molecule microarray, COS7 lysate, 635/667 nm fluorescence, primary screen (AID 1116). The conditions noted are these: 635 nm fluorescence, higher = more signal.
Assay [20] has as its target Alpha-bungarotoxin (Bungarus multicinctus) (UniProt P60615). The assay is described as follows: compounds binding labelled alpha-BTX control protein – biochemical, small-molecule microarray, Alexa647 label, 635/667 nm fluorescence, artefact control for SMM control protein annotation, profiling panel (AID 1117). The conditions noted are these: alpha-BTX-A647 binding fluorescence, higher = more signal.

Structures are written as SMILES. Calls of active or inactive are those of the source.

Sequence of Left-right determination factor 2 (Homo sapiens) (O00292 whole entry, looked up): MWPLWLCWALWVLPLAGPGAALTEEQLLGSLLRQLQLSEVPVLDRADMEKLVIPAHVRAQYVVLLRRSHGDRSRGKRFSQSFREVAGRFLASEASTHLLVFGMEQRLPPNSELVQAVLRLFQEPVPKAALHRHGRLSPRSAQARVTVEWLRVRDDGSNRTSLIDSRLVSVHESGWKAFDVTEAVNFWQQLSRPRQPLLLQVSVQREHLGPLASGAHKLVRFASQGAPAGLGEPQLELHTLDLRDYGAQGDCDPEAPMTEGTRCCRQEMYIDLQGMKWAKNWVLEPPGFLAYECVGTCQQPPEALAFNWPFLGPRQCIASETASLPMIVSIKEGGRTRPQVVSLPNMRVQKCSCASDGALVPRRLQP
Sequence of Torsin-1A-interacting protein 1 (Homo sapiens) (Q5JTV8 whole entry, looked up): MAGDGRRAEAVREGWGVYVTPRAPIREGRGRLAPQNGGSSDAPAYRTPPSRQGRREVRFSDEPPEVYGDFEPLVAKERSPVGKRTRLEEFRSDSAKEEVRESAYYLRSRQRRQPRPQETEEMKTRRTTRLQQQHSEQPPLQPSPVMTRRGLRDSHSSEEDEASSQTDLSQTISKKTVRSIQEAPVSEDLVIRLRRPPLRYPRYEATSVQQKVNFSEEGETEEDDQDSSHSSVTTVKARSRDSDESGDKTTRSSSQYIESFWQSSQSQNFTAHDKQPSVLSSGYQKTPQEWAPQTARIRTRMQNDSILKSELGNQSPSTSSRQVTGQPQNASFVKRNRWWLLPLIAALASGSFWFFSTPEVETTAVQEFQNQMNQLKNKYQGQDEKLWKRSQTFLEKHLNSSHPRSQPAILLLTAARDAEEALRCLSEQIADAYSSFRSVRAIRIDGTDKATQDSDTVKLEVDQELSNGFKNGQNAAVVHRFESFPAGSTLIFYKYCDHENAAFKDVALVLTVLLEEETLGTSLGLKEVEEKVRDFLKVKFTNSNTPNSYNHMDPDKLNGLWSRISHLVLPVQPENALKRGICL
Sequence of Alpha-bungarotoxin (Bungarus multicinctus) (P60615 whole entry, looked up): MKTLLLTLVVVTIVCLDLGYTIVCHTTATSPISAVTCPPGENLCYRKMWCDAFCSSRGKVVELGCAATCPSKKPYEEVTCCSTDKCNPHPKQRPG

For the compound `CO[C@H]1O[C@H](CO)[C@@H](OC(=O)Nc2cccc(F)c2)[C@H](OC(=O)c2cc3ccccc3[nH]2)[C@H]1OC(=O)c1cc2ccccc2[nH]1`, the composite z-score is -0.233 in assay [1]; -0.448 in assay [2]; -0.154 in assay [3]; 0.284 in assay [5]; -0.199 in [6]; -0.213 in [7]. Moreover, the composite z-score in assay [8] is 0.469; in assay [9] it was 0.135; in assay [10], 0.0912; in assay [11], 0.177; in assay [13] it was 0.0416; in assay [14], 0.681. For the same compound, the composite z-score in [15] is 0.0008; in assay [16], -0.232; in assay [17], -0.138; in assay [18], -0.158; in [19] it was -0.009; in assay [20], 0.698. The z-score in [4] was -1.57 (inactive); in assay [12] it was -2.25.
As to `CS(=O)(=O)CCOC(=O)C1=CC(CCCO)=CC(C2CC2)N(Cc2sc3ccccc3c2Cl)C=C1C(=O)OCCS(C)(=O)=O` (stereo not given), the composite z-score in assay [1] is 1.38; in [2], 0.33; in assay [3], 0.669; in assay [5], 0.705; in [6], 0.838; in assay [7] it was -0.0062. Moreover, the composite z-score came out at 0.856 in assay [8]; 0.018 in [9]; 1.36 in assay [10]; 0.632 in assay [11]; 0.191 in assay [13]; 1.18 in [14]. For the same compound, the composite z-score in assay [15] is 0.811; in [16] it was 0.0324; in [17] it was 0.214; in assay [18] it was 0.614; in assay [19] it was -0.643; in [20] it was 0.904. Also, the values for the z-score in assay [4] and in assay [12] were 0.385 (inactive) and -2.01, respectively.
In the case of `CCCCN1CC=CC23O[C@@H]4/C=C\CCC(C)OC(=O)C4[C@H]2C(=O)N(CCO)[C@@H]3C1=O` (stereo not given in full), the composite z-score in assay [1] was 1.38; in assay [2], -0.218; in assay [3], 0.64; in assay [5], -1.17; in assay [6], -0.415; in assay [7] it was -0.652. For the same compound, the composite z-score in assay [8] is -0.0882; in assay [9] it was -0.231; in [10] it was 1.19; in assay [11] it was -0.391; in [13], -0.99; in assay [14], -0.896. Moreover, the composite z-score is -0.272 in assay [15]; -0.171 in assay [16]; -0.2 in [17]; 0.171 in assay [18]; 3.55 in [19]; -0.238 in [20]. Further, the figures for the z-score in assay [4] and in [12] were 0.267 (inactive) and -0.58, respectively.
For `CCCCCN1CC=CC23O[C@@H]4/C=C\CCCOC(=O)C4[C@H]2C(=O)N(CCCCCO)[C@@H]3C1=O` (stereo not given in full), the composite z-score in assay [1] was 0.447; in assay [2] it was -0.267; in assay [3] it was 0.337; in assay [5], -0.566; in assay [6] it was -0.364; in assay [7] it was -0.779. Besides, the composite z-score in assay [8] was -0.521; in [9], -0.833; in assay [10], 0.468; in assay [11], -0.735; in [13] it was -1.08; in assay [14], -0.517. Besides, the composite z-score in assay [15] was -0.97; in [16] it was -0.224; in assay [17], 0.0121; in [18], -0.121; in [19], -1.28; in assay [20] it was -0.543. The z-score in assay [4] was -0.831 (inactive); in [12], -0.831.
For `COCCOC(=O)N1C(=O)[C@@]2(c3ccccc31)[C@H](C(=O)Nc1nc3ccccc3s1)[C@H]1C(=O)O[C@H](c3ccccc3)[C@H](c3ccccc3)N1[C@@H]2c1ccccc1OCCO`, the composite z-score in assay [1] was found to be 1.53; in [2] it was 0.114; in [3], 0.653; in assay [5], 0.906; in assay [6], 0.783; in assay [7], 0.209. Also, the composite z-score was 0.678 in assay [8]; 0.0159 in assay [9]; 0.769 in assay [10]; 1.41 in assay [11]; 0.146 in assay [13]; 1.51 in [14]. For the same compound, the composite z-score in assay [15] is 0.476; in assay [16], -0.0685; in assay [17] it was -0.225; in [18] it was 0.36; in [19], 0.429; in assay [20], 1.72. Further, the z-score in assay [4] is -0.794 (inactive); in assay [12], -1.83.
For the compound `C=CC[C@]1(C(N)=O)N=C(c2ccc(OCCCO)cc2)O[C@H]1c1ccccc1N=[N+]=[N-]`, the composite z-score worked out at 1.56 in [1]; 1.28 in assay [2]; 1.26 in assay [3]; 1.06 in assay [5]; 0.755 in assay [6]; 0.259 in assay [7]. For the same compound, the composite z-score is 1.03 in assay [8]; 0.0701 in [9]; 1.48 in assay [10]; 0.811 in assay [11]; 0.0562 in assay [13]; 0.85 in assay [14]. In addition, the composite z-score in [15] was 0.0151; in assay [16], 0.0317; in assay [17] it was 0.0611; in assay [18], -0.153; in assay [19], 1.29; in [20], 1.71. Also, the results for the z-score in assay [4] and in assay [12] were -0.401 (inactive) and 0.304, respectively.

The values are drawn from PubChem BioAssay.
